According to PubChem BioAssay AID720579 (National Center for Advancing Translational Sciences (NCATS), 2013):
About 1,900 (0.61%) of roughly 310,000 compounds were called active. Not shown: some 8% with an inconclusive outcome. Calls come from the whole dose curve; tested in A549 cells. What follows is part of a selection rich in actives, with near analogues and random picks from the rest.

Assay: qHTS for Stage-Specific Inhibitors of Vaccinia Orthopoxvirus: mCherry Reporter Primary qHTS; note: nearly all actives have a fitted effect of over 35% in size
Settings: Vaccinia virus mCherry reporter infection, fluorescence; series mostly up to 36.5 µM; activity change, negative = inhibition: at the top concentration
% is set by controls: 0 for no effect and ±100 for the full control effect; potency is the fitted concentration of half-maximal effect.

Row | Structure (SMILES) | Potency | activity change, negative = inhibition | outcome
1 | N#Cc1ccc(C(C(=O)NCc2ccccc2)n2c(=O)c(-c3ccco3)nc3ccccc32)cc1 (stereo not drawn) |  | 3.83% (inactive) | 
2 | COc1ccc(/C=C/C(=O)c2ccc(NS(=O)(=O)c3ccc(C)cc3)cc2)cc1O | 12.6 µM (active) |  | 
3 | CC1(c2cccc(Br)c2)NC(=O)N(CC(=O)NCCC2=CCCCC2)C1=O (stereo not drawn) |  |  | inactive
4 | CC(C)OC(=O)c1ccc(NCc2cc(O)ccc2O)cc1Cl | 4.47 µM (active) |  | 
5 | COc1ccc(OCC(O)CNCCNc2nccc(C(F)(F)F)n2)cc1 (stereo not drawn) |  | -2.52% (inactive) | 
6 | CC(=O)C1=CCC(c2ccccc2)N(S(=O)(=O)c2ccc(C)cc2)C1 (stereo not drawn) |  |  | inactive
7 | CCc1nc2ccc(C(=O)NCc3ccc(OC)cc3)cn2c1N(CC)Cc1cccc(Br)c1 |  |  | inactive
8 | CCCc1c(-c2ccccc2F)ncn1Cc1ccccc1OC |  | -20% (inactive) | 
9 | CN(C)C1=C2C=CC=CC2/C(=C2/C=Cc3ccccc32)C=C1 (stereo not drawn) |  | -12.9% (inactive) | 
10 | C/C(=N\NC(=O)Cc1ccc(Cl)cc1)c1ccccn1 | 5.01 µM (active) |  | 
11 | CCCOc1ccc(F)cc1-c1cc(C(=O)NCc2ccc(F)cc2)[nH]n1 |  |  | inactive
12 | COc1cccc(-c2cnc3c(NC(C)=O)cc(-c4cccc(NC(C)=O)c4)cn23)c1 |  |  | inactive
13 | Cc1ccccc1NC(=O)Cc1nc(COC(=O)C(C)(C)Oc2ccc(Cl)cc2)cs1 |  |  | inactive
14 | CSc1nc(-c2ccccc2)nc(C(Cl)Cl)n1 | 12.6 µM (active) |  | 
15 | CCOC1=C2[C@@H](CN(S(=O)(=O)c3ccc(C)cc3)[C@H]2c2ccccc2F)[C@H]2C(=O)N(Cc3ccccc3)C(=O)[C@H]2C1 |  | 1.58% (inactive) | 
16 | CN(C)CCNC(=O)c1ccc(Cl)c2cc3ccccc3nc12 | 1.78 µM (active) |  | 
17 | CCCCCNC(=O)Cc1ccc(OC)cc1 |  | -17% (inactive) | 
18 | Cc1ccc(S(=O)(=O)Nc2nc(C)cc(N/N=C/c3ccc(O)cc3)n2)cc1 |  | -6.98% (inactive) | 
19 | Cc1ccc(CNC(=O)CSC2=Nc3ccccc3C3=NC(C)C(=O)N23)cc1 (stereo not drawn) |  | -17.4% (inactive) | 
20 | CCOC(=O)c1ccccc1C(=O)N1CCOCCOCCOCC1 |  | -10.9% (inactive) | 
21 | O=C(CCCN1C(=O)/C(=C/c2ccco2)SC1=S)Nc1ccccc1 |  | -12.4% (inactive) | 

Row | Structure (SMILES) | Potency | activity change, negative = inhibition | outcome
22 | Cc1ccccc1-n1c(SCC(=O)NCc2cccs2)nnc1-c1ccncc1 |  | -3.57% (inactive) | 
23 | Cc1nn(-c2ccccc2)c(C)c1NC(=O)COc1ccc(Cl)cc1Cl |  | -12.6% (inactive) | 
24 | CN(N=O)c1ccc(C=C2c3ccccc3-c3ccccc32)cc1 |  | -18.4% (inactive) | 
25 | COCOc1cccc(CN2CCC(C)(Oc3ccc(SC)cc3)C2)c1 (stereo not drawn) |  | 22% (inactive) | 
26 | O=[N+]([O-])c1ccc(F)cc1Oc1nc(-c2cccnc2)nc2ccccc12 | 3.55 µM (active) |  | 
27 | CCc1oc(-c2ccc(OC)cc2)c(C(=O)OCCCCCO)c1C(C)OCCO (stereo not drawn) |  |  | inactive
28 | COc1ccc(CC2c3cc(OC)c(OC)cc3CC[N+]2(C)CCC(=O)OCCCCCOC(=O)CC[N+]2(C)CCc3cc(OC)c(OC)cc3C2Cc2ccc(OC)c(OC)c2)cc1OC (stereo not drawn) | 15.8 µM (active) |  | 
29 | COc1ccc(Cl)cc1NC(=O)CN(C)C(=O)c1cn(-c2ccccc2)nc1-c1cccs1 |  | -28.8% (inactive) | 
30 | Cc1cccc(-n2c(C)cc(/C=N/NC(N)=S)c2C)c1 |  | -5.12% (inactive) | 
31 | CN(C)c1cccc(NC(=O)c2ccc(-c3ccc(F)c(F)c3)c3ccoc23)c1 |  |  | inactive
32 | CCCCCCN1CCN(C2CN(Cc3cn(CCCCCC)nn3)S(=O)(=O)C2)CC1 (stereo not drawn) |  |  | inactive
33 | O=C(C1CC(=O)N(C2CCCC2)C1)N1CCN(c2cccc(C(F)(F)F)c2)CC1 (stereo not drawn) | 10 µM (active) |  | 
34 | COc1ccc2c(c1O)-c1cccc3c1[C@@H](C2)N(C)CC3 |  |  | inactive
35 | C=CC[C@@H](CC(=O)N[C@@H](CO)Cc1ccccc1)C(=O)N[C@H](COC(=O)[C@H](CC=C)CC(=O)OC(C)(C)C)Cc1ccccc1 |  | -14.1% (inactive) | 
36 | CCCN(CCC)S(=O)(=O)c1cc2c(cc1Br)CCN2C(=O)CC |  |  | inactive
37 | Cc1nccc(-c2ccc(-n3c(C)ccc3C)cc2)n1 |  | -13.9% (inactive) | 
38 | CCc1nc2c(OCc3ccc(C(F)(F)F)cc3)cccn2c1N(C)C(=O)CC(C)C |  | -0.664% (inactive) | 
39 | COC(=O)N/N=C/c1ccc(/C=N/NC(=O)OC)cc1 |  | -8.87% (inactive) | 
40 | CC1(Oc2cccc(F)c2)CCN(Cc2ccccc2OC(F)F)C1 (stereo not drawn) |  | -7.02% (inactive) | 
41 | Cc1ccc(SCc2c(C(=O)N/N=C/c3cccnc3)nnn2-c2nonc2N)cc1 |  | -10.8% [at 7.34 µM] (inactive) | 
42 | CN(C)CCNC(=O)Nc1cccc(Cl)c1Cl |  | -4.83% (inactive) | 

Row | Structure (SMILES) | Potency | activity change, negative = inhibition | outcome
43 | Cc1ccc(C)c(S(=O)(=O)N2CCN(c3ncnc4sccc34)CC2)c1 | 7.08 µM (active) |  | 
44 | COc1ccc(NS(=O)(=O)c2ccc(N3CCOCC3)c(NC(=O)c3ccccc3Br)c2)cc1 |  | -12.5% (inactive) | 
45 | COc1ccc2[nH]c3c(c2c1)CCN[C@H]3C |  | -21% (inactive) | 
46 | CC(C)c1cc(C(=O)NC2CCCCCC2)c2ccccc2n1 |  | -3.55% (inactive) | 
47 | CN(C(=O)c1cccc(NC(=O)Cc2cccc([N+](=O)[O-])c2)c1)C1CCCCC1 | 10 µM (active) |  | 
48 | CCCCN(C=O)c1c(CC)nc2c(OCCC3CCCCC3)cccn12 |  | -14.4% (inactive) | 
49 | COc1c(Cl)cc(Cl)cc1C(=O)Nc1cccc2cccnc12 |  | -4.07% (inactive) | 
50 | CN1CCc2cc3c(cc2[C@H]1[C@@H]1OC(=O)c2c1ccc1c2OCO1)OCO3 |  |  | inactive
51 | OCCN1CCN(c2ncnc3c2ncn3[C@H]2CN(Cc3ccco3)C[C@@H](CO)O2)CC1 |  | 14.1% (inactive) | 
52 | Oc1ccccc1-c1cc(-c2ccc(Cl)cc2)n[nH]1 | 8.91 µM (active) |  | 
53 | COC(=O)c1ccc2nc(-c3ccccc3)c(Cc3ccc(OC)cc3C)n2c1 |  | -4.32% (inactive) | 
54 | CC1(C(=O)O)CCN1C(=O)/C=C/c1ccccc1 (stereo not drawn) |  |  | inactive
55 | COC(=O)[C@]12CCCCC=C1N(Cc1ccc(Cl)cc1Cl)C(=O)[C@H](CC(=O)NCc1cccc3ccccc13)C2 |  |  | inactive
56 | CC(C)(C)Nc1nc(-c2ccccn2)nc2ccccc12 |  | -28.3% (inactive) | 
57 | C/C(=N\NC(=O)c1ccoc1C)c1ccccc1O | 1.12 µM (active) |  | 
58 | O=C(c1cnn2c1NC(=C1CC1)C=C2C(F)F)N1CCc2ccccc2C1 |  |  | inactive
59 | C=CC(=O)Nc1ccc(Nc2ccnc(Nc3ccc(N4CCN(C)CC4)cc3)n2)cc1 | 5.01 µM (active) |  | 
60 | CC(C)(C)C1CCC(=O)N2CCC[C@]2(c2ccccc2)C1 (stereo partly drawn) |  | 32.4% (inactive) | 
61 | CC1(C(=O)O)CCCN(C(=O)/C=C/c2ccccc2)C1 (stereo not drawn) |  | 6.42% (inactive) | 
62 | CCCCSc1nc2ccccc2[nH]1 |  | -6.23% (inactive) | 
63 | COC(=O)c1ccc(NC(=O)CSc2nnc(CNc3ccc(OC)cc3)n2C)cc1 |  | -12.7% [at 1.46 µM] (inactive) | 

Row | Structure (SMILES) | Potency | activity change, negative = inhibition | outcome
64 | CCCCCCCCN1C(=O)[C@H](CC(=O)NCc2cccc3ccccc23)C[C@@]2(C(=O)OC)CCCCC=C12 |  | -22.5% (inactive) | 
65 | CC(C)C1N=C2c3ccccc3N=C(SCC(=O)c3ccc(O)c(O)c3)N2C1=O (stereo not drawn) | 11.2 µM (active) |  | 
66 | N=C1c2ccccc2-c2ccccc21 |  | -6.02% (inactive) | 
67 | CN(C)C(CNC(=O)c1cccc(S(=O)(=O)N2CCc3ccccc3C2)c1)c1ccccc1 (stereo not drawn) |  | -25.9% (inactive) | 
68 | CCC(c1nc2ccccc2[nH]1)n1c(=O)c(-c2cccs2)nc2ccccc21 (stereo not drawn) |  | -2.3% (inactive) | 
69 | CCOC(=O)c1c(NC(=S)SC)sc(C(=O)N2CCc3ccccc3C2)c1C |  | -10.4% (inactive) | 
70 | Cc1ccccc1-c1ccc(Nc2ccc(C(=O)N3CCOCC3)cc2)nn1 |  | -14.9% (inactive) | 
71 | CN(Cc1ccccc1)c1ccc(/C=C/c2ccnc3ccccc23)cc1 |  |  | inactive
72 | CN(C)c1ccc(/C=C/C(=O)c2ccc(O)cc2)cc1[N+](=O)[O-] | 15.8 µM (active) |  | 
73 | CC1(C)CCSC(/C=C/c2ccccc2)=N1 | 11.2 µM (active) |  | 
74 | CC=CCn1c(SCCCc2ccccc2)nc2c1c(=O)[nH]c(=O)n2C |  | 3.79% (inactive) | 
75 | COc1ccc(C(C#N)=C2C=CC(=NO)c3ccccc32)cc1 |  | -7.3% (inactive) | 
76 | COc1cccc(/C(C)=N/Nc2ncc(Cl)cc2Cl)c1 |  |  | inactive
77 | Cc1c(Cl)c([N+](=O)[O-])nn1CCCC(=O)Nc1cc(Cl)ccc1Cl |  | -18.7% (inactive) | 
78 | CN(Cc1cccc2ncccc12)C(=O)c1cnn(-c2nccc(-c3ccccc3F)n2)c1C1CC1 | 5.62 µM (active) |  | 
79 | CCN1CCN(c2ccc(/C=C/c3ccnc4ccccc34)cc2)CC1 |  | 8.12% (inactive) | 
80 | CCCCC[C@@H]1C=C(C(=O)OCC)[C@H](c2ccccc2)N1S(=O)(=O)c1ccc(C)cc1 |  | 5.26% (inactive) | 
81 | OCCC#Cc1ccc(N2C(c3ccsc3)=Cc3ccc(F)cc3C2c2c[nH]c3ccccc23)cc1 (stereo not drawn) |  | 8.59% (inactive) | 
82 | COc1ccc(NC(=O)c2nc(-n3nc(C)cc3C)ccc2Cl)cc1Cl |  | -18.6% (inactive) | 
83 | CC(=O)c1cccc(-c2cnc3c(NC=O)cc(-c4ccc(N(C)C)cc4)cn23)c1 |  | -17.7% (inactive) | 
